Measured values taken from PubChem BioAssay (NCI).
Compounds without any hit were thinned out: in the full panel of roughly 83,000, 20% have a hit.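 Single-concentration screen, 48 h exposure, 96-well plates. Endpoint: percent growth. Below 10 = active.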 Unmarked numbers belong to inactive results. Calls of active or inactive are those of the source.

What was measured:
Assay in all cases: NCI-60 one-dose screen, 48 h (100 = growth as untreated, 0 = no growth, -100 = all killed)
Settings in all cases: 10 µM unless noted
[1] = system: RPMI-8226 leukemia
[2] = system: OVCAR-8 ovarian
[3] = system: OVCAR-4 ovarian
[4] = system: IGROV1 ovarian
[5] = system: OVCAR-3 ovarian
[6] = system: HS 578T breast
[7] = system: NCI/ADR-RES ovarian
[8] = system: OVCAR-5 ovarian
[9] = system: SK-OV-3 ovarian

CCCCCN(CCCCC)CC(O)c1cc(C)c2ccc3cc(C(C)C)ccc3c2c1 (configuration not stated) was tested, and the growth [1] was -18.6% (active), the growth [2] was -35.9% (active) and the growth [3] was 19.4%. For the same molecule, the growth [4] was -12.8% (active), the growth [5] was -47.7% (active) and the growth [6] was -24% (active). For the same molecule, the growth [7] was -54.6% (active).

C=CCn1c(SCC(=O)Nc2ccc(/C(C)=N/O)cc2)nnc1-c1cc(-c2ccc(S(N)(=O)=O)cc2)nc2ccccc12 showed a growth [1] of 48.8%, a growth [2] of 54.7% and a growth [8] of 93.5%. The growth [3] was 66.2%, the growth [9] was 109% and the growth [4] was 30.9%. The growth [5] was 70.9%, the growth [6] was 74.1% and the growth [7] was 99%.

CCN(CC)c1ccc(CNc2cc(C)nc3ccccc23)cc1 was tested, and the growth [1] was 41.7%, the growth [3] was 52% and the growth [9] was 78.3%. For the same molecule, the growth [4] was 74.8%, the growth [5] was 63.7% and the growth [6] was 85.6%. For the same molecule, the growth [7] was 47.7%.

CC1(C)C(N)=Nc2cc(OCCCN3Cc4ccccc4C3)c(OCC3CC3)cc21 gave a growth [1] of 44.3%, a growth [2] of 76.8% and a growth [8] of 83.2%. It also gave a growth [3] of 91.4%, a growth [9] of 75% and a growth [4] of 80.2%. For the same molecule, the growth [5] was 80.6%, the growth [6] was 71.7% and the growth [7] was 92.9%.

For CCN1C(=O)N(CC)C2C1NN=c1s/c(=C3\C(=O)N(CCC(C)C)c4ccccc43)c(=O)n12 (configuration not stated), the growth [1] was 17%, the growth [2] was 9.81% (active) and the growth [8] was 34.1%. For the same molecule, the growth [3] was 45.5%, the growth [9] was 43.7% and the growth [4] was 19.4%. The growth [5] was 3.23% (active), the growth [6] was 15% and the growth [7] was 8.98% (active).

Work on CNC(=O)c1cc(Oc2ccc3c(c2)sc2nc(-c4ccc(OC)cc4)cn23)ccn1 yielded a growth [1] of 20.2%, a growth [2] of 52.4% and a growth [8] of 36%. The growth [3] was 65.8%, the growth [9] was 16.8% and the growth [4] was 83.3%. For the same molecule, the growth [5] was 4.08% (active), the growth [6] was 76.8% and the growth [7] was 71.3%.

COc1cccc(-c2cc(-c3cccc(Cl)c3)c(C#N)c(=O)[nH]2)c1 was tested, and the growth [1] was 64.3%, the growth [2] was 89.6% and the growth [8] was 96.7%. The growth [3] was 73%, the growth [4] was 71.8% and the growth [5] was 51%. For the same molecule, the growth [6] was 49.3% and the growth [7] was 69.2%.

CCN(CC)CCN1C(=O)c2cccc3c(/C=C/CN4C(=O)c5cccc6cccc(c56)C4=O)ccc(c23)C1=O showed a growth [1] of 26.5%, a growth [2] of 92.1% and a growth [8] of 94.4%. It also gave a growth [3] of 102%, a growth [9] of 112% and a growth [4] of 90.1%. For the same molecule, the growth [5] was 108%, the growth [6] was 84.8% and the growth [7] was 99.8%.

CN(CCCNC(=O)Cc1ccc2ccc3cccc4ccc1c2c34)CCCNc1cc(-c2ccc3ccccc3c2)nc2ccccc12 was tested, and the growth [1] was -47% (active), the growth [2] was -25.3% (active) and the growth [8] was -88.2% (active). The growth [3] was -83% (active), the growth [9] was -85.6% (active) and the growth [4] was -19.4% (active). The growth [5] was -81.5% (active), the growth [6] was -32% (active) and the growth [7] was -77.7% (active).

C=C(c1ccc(OC)c(/C=C/C(=O)c2ccc3c(c2)OCO3)c1)c1cc(OC)c(OC)c(OC)c1 showed a growth [1] of 11.7%, a growth [8] of 36.6% and a growth [3] of 38.9%. For the same molecule, the growth [9] was 27.4%, the growth [4] was 35.2% and the growth [5] was 1.16% (active). It also gave a growth [6] of 40.8%.

For CCOC(=O)c1cc(C(=O)c2cc(OC)c(OC)c(OC)c2)n2ccccc12, the growth [1] was 23.2%, the growth [8] was 71.5% and the growth [3] was 67.9%. The growth [9] was 22.3%, the growth [4] was 49.6% and the growth [5] was -5.59% (active). It also gave a growth [6] of 40.1% and a growth [7] of 10.7%.

For CC[N+]1(CC)CC[N+]2(CCCC(C)CC2)CC1 (configuration not stated), the growth [1] was 99.9%, the growth [2] was 105% and the growth [8] was 94.8%. The growth [3] was 111%, the growth [9] was 104% and the growth [4] was 95.6%. The growth [5] was 111%, the growth [6] was 107% and the growth [7] was 111%.

COC(=O)c1nc(-c2ccccc2)oc1S(=O)(=O)NCC(c1ccc(Cl)cc1)N1CCOCC1 (configuration not stated) was tested, and the growth [1] was 7.86% (active), the growth [2] was 65% and the growth [8] was 77.7%. It also gave a growth [3] of 86.2%, a growth [9] of 97% and a growth [4] of 61.1%. For the same molecule, the growth [5] was 35.1%, the growth [6] was 85.8% and the growth [7] was 97.9%.

Work on CCCn1cnc2c(c1=N)C(c1ccc(F)cc1)c1sc3c(F)cccc3c1O2 (configuration not stated) yielded a growth [1] of 39.7%, a growth [2] of 59.1% and a growth [8] of 81.4%. For the same molecule, the growth [3] was 76.7%, the growth [9] was 71% and the growth [4] was 46.2%. It also gave a growth [5] of 10.5%, a growth [6] of 28.7% and a growth [7] of 31.1%.

Work on COc1ccc(Cn2cc(C(=O)N=Nc3c(O)[nH]c4c(C)cccc34)nn2)cc1 yielded a growth [1] of 90%, a growth [2] of 67.6% and a growth [8] of 93.6%. For the same molecule, the growth [3] was -28.2% (active), the growth [9] was 110% and the growth [4] was 84.8%. For the same molecule, the growth [5] was 46.7%, the growth [6] was 84.1% and the growth [7] was 71.2%.

Molecule Clc1ccccc1-c1cnn2cc(-c3ccccc3)cnc12 has a growth [1] of 87.1%, a growth [2] of 78.9% and a growth [8] of 79.6%. For the same molecule, the growth [3] was 76.1%, the growth [9] was 83.9% and the growth [4] was 78.6%. It also gave a growth [5] of 90%, a growth [6] of 74.4% and a growth [7] of 83.7%.

Molecule N#CC1CCc2c(c(-c3ccc4nc(N)sc4c3)nc3ccc4[nH]ncc4c23)C1 (configuration not stated) has a growth [1] of 43.4%, a growth [2] of 46.4% and a growth [8] of 65.5%. The growth [3] was 64.9%, the growth [9] was 33.7% and the growth [4] was 53.2%. For the same molecule, the growth [5] was 69.7%, the growth [6] was 30.9% and the growth [7] was 63.7%.

Work on COc1ccc(Oc2nc(Nc3ccc(N4CCOCC4)cc3)ncc2NC(=O)Nc2cc(OC)cc(OC)c2)cc1 yielded a growth [1] of 54.3%, a growth [2] of 18.4% and a growth [8] of 60.9%. For the same molecule, the growth [3] was 54.5%, the growth [9] was 57.4% and the growth [4] was 37.8%. It also gave a growth [5] of 18.3%, a growth [6] of 36.2% and a growth [7] of 80.8%.

CCCCNC(=O)Oc1ccc(/C(=C(/C)Cc2ccc(OC)cc2)c2ccc(OCCN3CCCCCC3)cc2)cc1 was tested, and the growth [1] was 33.6%, the growth [8] was 96% and the growth [3] was 84.4%. The growth [9] was 85.8%, the growth [4] was 92.3% and the growth [5] was 63.9%. For the same molecule, the growth [6] was 82.1% and the growth [7] was 81.4%.
